From article PMC9911399, “Two distinct binding modes provide the RNA-binding protein RbFox with extraordinary sequence specificity” come the findings set out here.

Numbering of substitutions follows the chain as printed; changes in the protein carry UniProt numbers. In all, about 16,000 sequences were measured (“ka relative to ugcaugu”: median about 0.0091, highest 2% from about 0.032 on). Many of the other results were omitted from the sample, so the highest values are more common in it than they were.

The chains are these.
B1: UGUCCGA (DNA:RNA)
RNA: GGGAGACCGGAAUUCAGAUUGUCCUGUCCGAUUAAAUCCCGUCGUAGCCACCA
DNA 1: CAATCTGAATTCCGGTCTCCC
DNA 2: TGGTGGCTACGACGGGATT
B2: CCAGGCU (DNA:RNA)
RNA: GGGAGACCGGAAUUCAGAUUGUCCCCAGGCUUUAAAUCCCGUCGUAGCCACCA
DNA 1: CAATCTGAATTCCGGTCTCCC
DNA 2: TGGTGGCTACGACGGGATT
B3: UAGUUGG (DNA:RNA)
RNA: B1 RNA with G26A, U27G, C28U, C29U, A31G
DNA 1: CAATCTGAATTCCGGTCTCCC
DNA 2: TGGTGGCTACGACGGGATT
B4: CCAAUAG (DNA:RNA)
RNA: B2 RNA with G28A, G29U, C30A, U31G
DNA 1: CAATCTGAATTCCGGTCTCCC
DNA 2: TGGTGGCTACGACGGGATT
B5: UCAAGAG (DNA:RNA)
RNA: B2 RNA with C25U, G28A, C30A, U31G
DNA 1: CAATCTGAATTCCGGTCTCCC
DNA 2: TGGTGGCTACGACGGGATT
B6: GUUUUAG (DNA:RNA)
RNA: B1 RNA with U25G, G26U, C28U, C29U, G30A, A31G
DNA 1: CAATCTGAATTCCGGTCTCCC
DNA 2: TGGTGGCTACGACGGGATT
B7: GCGGAGC (DNA:RNA)
RNA: B2 RNA with C25G, A27G, G29A, C30G, U31C
DNA 1: CAATCTGAATTCCGGTCTCCC
DNA 2: TGGTGGCTACGACGGGATT
B8: CCUUACC (DNA:RNA)
RNA: B2 RNA with A27U, G28U, G29A, U31C
DNA 1: CAATCTGAATTCCGGTCTCCC
DNA 2: TGGTGGCTACGACGGGATT
B9: CCGUAGA (DNA:RNA)
RNA: B2 RNA with A27G, G28U, G29A, C30G, U31A
DNA 1: CAATCTGAATTCCGGTCTCCC
DNA 2: TGGTGGCTACGACGGGATT
B10: GUGCCUG (DNA:RNA)
RNA: B1 RNA with U25G, G26U, U27G, G30U, A31G
DNA 1: CAATCTGAATTCCGGTCTCCC
DNA 2: TGGTGGCTACGACGGGATT
B11: UGUCCCG (DNA:RNA)
RNA: B1 RNA with G30C, A31G
DNA 1: CAATCTGAATTCCGGTCTCCC
DNA 2: TGGTGGCTACGACGGGATT
B12: UUGCCUG (DNA:RNA)
RNA: B1 RNA with G26U, U27G, G30U, A31G
DNA 1: CAATCTGAATTCCGGTCTCCC
DNA 2: TGGTGGCTACGACGGGATT
B13: GUCCUGG (DNA:RNA)
RNA: B1 RNA with U25G, G26U, U27C, C29U, A31G
DNA 1: CAATCTGAATTCCGGTCTCCC
DNA 2: TGGTGGCTACGACGGGATT
B14: UGCCUGG (DNA:RNA)
RNA: B1 RNA with U27C, C29U, A31G
DNA 1: CAATCTGAATTCCGGTCTCCC
DNA 2: TGGTGGCTACGACGGGATT
B15: UGGUGCC (DNA:RNA)
RNA: B2 RNA with C25U, C26G, A27G, G28U, U31C
DNA 1: CAATCTGAATTCCGGTCTCCC
DNA 2: TGGTGGCTACGACGGGATT
B16: UGCUGGU (DNA:RNA)
RNA: B1 RNA with U27C, C28U, C29G, A31U
DNA 1: CAATCTGAATTCCGGTCTCCC
DNA 2: TGGTGGCTACGACGGGATT
B17: UGUUGCC (DNA:RNA)
RNA: B1 RNA with C28U, C29G, G30C, A31C
DNA 1: CAATCTGAATTCCGGTCTCCC
DNA 2: TGGTGGCTACGACGGGATT
B18: UGGUUCG (DNA:RNA)
RNA: B1 RNA with U27G, C28U, C29U, G30C, A31G
DNA 1: CAATCTGAATTCCGGTCTCCC
DNA 2: TGGTGGCTACGACGGGATT
B19: UGGUUCC (DNA:RNA)
RNA: B1 RNA with U27G, C28U, C29U, G30C, A31C
DNA 1: CAATCTGAATTCCGGTCTCCC
DNA 2: TGGTGGCTACGACGGGATT
B20: UGUGCCG (DNA:RNA)
RNA: B1 RNA with C28G, G30C, A31G
DNA 1: CAATCTGAATTCCGGTCTCCC
DNA 2: TGGTGGCTACGACGGGATT
B21: UGUAGCC (DNA:RNA)
RNA: B1 RNA with C28A, C29G, G30C, A31C
DNA 1: CAATCTGAATTCCGGTCTCCC
DNA 2: TGGTGGCTACGACGGGATT
B22: GAGUCGU (DNA:RNA)
RNA: B1 RNA with U25G, G26A, U27G, C28U, A31U
DNA 1: CAATCTGAATTCCGGTCTCCC
DNA 2: TGGTGGCTACGACGGGATT
B23: AUGCAAU (DNA:RNA)
RNA: B2 RNA with C25A, C26U, A27G, G28C, G29A, C30A
DNA 1: CAATCTGAATTCCGGTCTCCC
DNA 2: TGGTGGCTACGACGGGATT
B24: AGAUGAG (DNA:RNA)
RNA: B2 RNA with C25A, C26G, G28U, C30A, U31G
DNA 1: CAATCTGAATTCCGGTCTCCC
DNA 2: TGGTGGCTACGACGGGATT
B25: ACGGGCC (DNA:RNA)
RNA: B2 RNA with C25A, A27G, U31C
DNA 1: CAATCTGAATTCCGGTCTCCC
DNA 2: TGGTGGCTACGACGGGATT
B26: UGCCUUG (DNA:RNA)
RNA: B1 RNA with U27C, C29U, G30U, A31G
DNA 1: CAATCTGAATTCCGGTCTCCC
DNA 2: TGGTGGCTACGACGGGATT
B27: UGCCUCC (DNA:RNA)
RNA: B1 RNA with U27C, C29U, G30C, A31C
DNA 1: CAATCTGAATTCCGGTCTCCC
DNA 2: TGGTGGCTACGACGGGATT
B28: UGCUGCC (DNA:RNA)
RNA: B2 RNA with C25U, C26G, A27C, G28U, U31C
DNA 1: CAATCTGAATTCCGGTCTCCC
DNA 2: TGGTGGCTACGACGGGATT
B29: UAGUAGG (DNA:RNA)
RNA: B1 RNA with G26A, U27G, C28U, C29A, A31G
DNA 1: CAATCTGAATTCCGGTCTCCC
DNA 2: TGGTGGCTACGACGGGATT
B30: GGGGUGU (DNA:RNA)
RNA: B2 RNA with C25G, C26G, A27G, G29U, C30G
DNA 1: CAATCTGAATTCCGGTCTCCC
DNA 2: TGGTGGCTACGACGGGATT
B31: CGGGUGU (DNA:RNA)
RNA: B2 RNA with C26G, A27G, G29U, C30G
DNA 1: CAATCTGAATTCCGGTCTCCC
DNA 2: TGGTGGCTACGACGGGATT
B32: CGGUGUU (DNA:RNA)
RNA: B2 RNA with C26G, A27G, G28U, C30U
DNA 1: CAATCTGAATTCCGGTCTCCC
DNA 2: TGGTGGCTACGACGGGATT
B33: GGGUGUU (DNA:RNA)
RNA: B2 RNA with C25G, C26G, A27G, G28U, C30U
DNA 1: CAATCTGAATTCCGGTCTCCC
DNA 2: TGGTGGCTACGACGGGATT
B34: GGUGUGU (DNA:RNA)
RNA: B1 RNA with U25G, C28G, C29U, A31U
DNA 1: CAATCTGAATTCCGGTCTCCC
DNA 2: TGGTGGCTACGACGGGATT
B35: CCCGGGU (DNA:RNA)
RNA: B2 RNA with A27C, C30G
DNA 1: CAATCTGAATTCCGGTCTCCC
DNA 2: TGGTGGCTACGACGGGATT

The assay addresses T1, RBFOX1 RRM (Homo sapiens, UniProt Q9NWB1 109-208).
T1 sequence: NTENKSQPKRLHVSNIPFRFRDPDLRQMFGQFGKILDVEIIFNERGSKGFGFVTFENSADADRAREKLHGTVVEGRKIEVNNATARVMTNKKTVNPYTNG
Nature of the assay: EMSA; HiTS-Eq, 1 nM pool, 10 min; buffer printed only for the single-RNA assays: 10 mM Tris pH 7.5, 150 mM NaCl, 3.4 mM EDTA, 0.001% NP-40, 30 C. The conditions noted are these: tags: His6 N-terminal (pET28a); label: 5' 32P. In a few lines: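 Purified RbFox RRM (wild type or mutant) was equilibrated for 10 min in 50 µL with 1 nM of a 5′-radiolabelled pool of RNA with 7 randomized nucleotides, its flanks annealed to DNA oligonucleotides, across increasing protein concentrations. Free RNA was separated by 8% native PAGE, excised, reverse-transcribed, PCR-barcoded and sequenced on an Illumina HiSeq 2500. Relative association constants came from read-count changes of each variant against the control reaction, normalised to the cognate motif.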
For orientation: Mobility shift assays separate free from complexed probe on a gel.
B1: the binding signal is 0.0182 KA relative to UGCAUGU.

Consider B2, for which the binding signal is 0.00926 KA relative to UGCAUGU.

For the molecule B3, the binding signal is 0.0164 KA relative to UGCAUGU.

Consider B4, for which the binding signal was 0.00034 KA relative to UGCAUGU.

For B5, the binding signal was 0.00877 KA relative to UGCAUGU.

Regarding B6, the binding signal is 0.0145 KA relative to UGCAUGU.

As for B7, the binding signal is 0.0117 KA relative to UGCAUGU.

For the molecule B8, the binding signal was 0.00281 KA relative to UGCAUGU.

For B9, the binding signal was 0.00944 KA relative to UGCAUGU.

For B10, the binding signal is 0.0397 KA relative to UGCAUGU.

As to B11, the binding signal was 0.0122 KA relative to UGCAUGU.

With B12, the binding signal was 0.0452 KA relative to UGCAUGU.

As for B13, the binding signal was 0.0183 KA relative to UGCAUGU.

In the case of B14, the binding signal is 0.0474 KA relative to UGCAUGU.

For the molecule B15, the binding signal is 0.0219 KA relative to UGCAUGU.

With B16, the binding signal is 0.028 KA relative to UGCAUGU.

B17: the binding signal was 0.0243 KA relative to UGCAUGU.

As for B18, the binding signal was 0.0375 KA relative to UGCAUGU.

For B19, the binding signal is 0.0214 KA relative to UGCAUGU.

Regarding B20, the binding signal is 0.0199 KA relative to UGCAUGU.

B21: the binding signal was 0.0129 KA relative to UGCAUGU.

For B22, the binding signal was 0.0129 KA relative to UGCAUGU.

For the molecule B23, the binding signal is 0.00453 KA relative to UGCAUGU.

Turning to B24, the binding signal is 0.0142 KA relative to UGCAUGU.

Take B25: the binding signal was 0.0142 KA relative to UGCAUGU.

For the molecule B26, the binding signal is 0.0505 KA relative to UGCAUGU.

For B27, the binding signal is 0.00846 KA relative to UGCAUGU.

With B28, the binding signal is 0.0265 KA relative to UGCAUGU.

For B29, the binding signal is 0.00933 KA relative to UGCAUGU.

For the molecule B30, the binding signal was 0.038 KA relative to UGCAUGU.

On to B31, for which the binding signal is 0.0321 KA relative to UGCAUGU.

As to B32, the binding signal is 0.0192 KA relative to UGCAUGU.

B33: the binding signal was 0.0233 KA relative to UGCAUGU.

In the case of B34, the binding signal was 0.0173 KA relative to UGCAUGU.

Consider B35, for which the binding signal is 0.00573 KA relative to UGCAUGU.
